# This is a sample that favours compounds with a hit; in the whole collection about 2.3% have one here.
# PLC-beta3 inh = PLC-beta3 (human) inhibition, primary screen. Q01970. AID 720704. actives 0.18% (n = 370,000). Purified PLC-beta3, fluorogenic substrate, fluorescence. inhibition, % at 12.2 µM; in the data active = inhibition above about 11%;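 also: 0% = median of compound wells on plate and 100% = full blocker control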
# MBD2 DNA inh = MBD2-methylated oligo binding inhibition | Q9UBB5 | actives 0.31% (n = 370,000) | TR-FRET, MBD2 binding to methylated oligonucleotide | AID 686964 | inhibition, % at 4.4 µM; in the data active = inhibition above about 13%
# UHRF1 MBD2 ctr = blocks human UHRF1 binding to methylated DNA. Q96T88. inhibition, % at 4.4 µM. actives 0.75% (n = 370,000). UHRF1 binding to methylated oligo, TR-FRET; in the data active = inhibition above about 21%;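 also: UHRF1 SRA domain binding a hemimethylated CpG hairpin DNA probe; 0% = median of test compound wells and 100% = reference inhibitor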
# Target sequence (Q96T88 whole entry, looked up, the tested form may be a part): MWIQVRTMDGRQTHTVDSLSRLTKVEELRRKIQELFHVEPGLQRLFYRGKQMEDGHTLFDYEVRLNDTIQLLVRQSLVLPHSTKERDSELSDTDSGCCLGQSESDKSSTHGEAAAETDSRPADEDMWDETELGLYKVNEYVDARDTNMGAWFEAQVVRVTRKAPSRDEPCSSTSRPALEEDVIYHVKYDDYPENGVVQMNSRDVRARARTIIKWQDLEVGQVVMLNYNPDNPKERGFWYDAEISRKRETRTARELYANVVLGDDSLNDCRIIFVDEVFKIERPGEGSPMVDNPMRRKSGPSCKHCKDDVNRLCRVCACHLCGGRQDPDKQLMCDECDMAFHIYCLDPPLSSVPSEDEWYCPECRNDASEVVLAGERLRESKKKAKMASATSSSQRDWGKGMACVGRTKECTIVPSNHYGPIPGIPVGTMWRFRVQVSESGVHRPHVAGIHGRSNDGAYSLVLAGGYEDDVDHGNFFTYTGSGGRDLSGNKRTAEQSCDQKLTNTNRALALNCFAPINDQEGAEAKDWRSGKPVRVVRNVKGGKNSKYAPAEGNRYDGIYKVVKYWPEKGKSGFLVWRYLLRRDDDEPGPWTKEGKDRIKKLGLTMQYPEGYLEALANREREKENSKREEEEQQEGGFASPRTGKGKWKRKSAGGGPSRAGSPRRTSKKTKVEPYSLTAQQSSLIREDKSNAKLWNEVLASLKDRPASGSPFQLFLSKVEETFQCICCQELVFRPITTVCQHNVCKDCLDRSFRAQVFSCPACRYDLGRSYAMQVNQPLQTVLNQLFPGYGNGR
# LEDGF integ inh = blocks HIV-1 LEDGF/p75-dependent DNA integration; AID 743269; TR-FRET IN-LEDGF/p75 DNA integration, Eu/Cy5; inhibition, % at 3.7 µM; actives 0.64% (n = 370,000);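 active = inhibition above the screen-wide mean plus 3 SD, cut at about 13% in these data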;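 also: signal is the Cy5 over europium emission ratio at 671 and 618 nm; 0% = plate median of compound wells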
# PLC-gamma1 inh = inhibitors of human phospholipase C gamma1 | inhibition, % at 12.2 µM | AID 720700 | P19174 | purified PLC-gamma1, fluorogenic substrate, fluorescence | actives 0.84% (n = 370,000)
# UHRF1 DNA bind = inhibits human UHRF1 binding to methylated oligonucleotide, MBD2 counter-screen; shares compounds with MBD2 DNA inh; TR-FRET; inhibition, % at 4.4 µM; actives 25% (n = 1,000); in the data active = inhibition above about 21%;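 also: UHRF1 SRA domain binding a labeled hemimethylated CpG hairpin DNA; 0% = vehicle only and 100% = reference inhibitor with vehicle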
# MBD2 confirm = confirmation of human MBD2-DBD methylated oligonucleotide binding inhibitors; inhibition, % at 4.4 µM; shares compounds with MBD2 DNA inh; TR-FRET MBD2-DBD binding to methylated oligonucleotide; actives 26% (n = 1,000); in the data active = inhibition above about 14%
# PLCgamma1 ctr = counter-screen for PLC-beta3 inhibitors: inhibitors of human PLC-gamma1; shares compounds with PLC-gamma1 inh; purified PLC-gamma1, fluorogenic substrate, fluorescence; inhibition, % at 12.3 µM; actives 3.1% (n = 3,300); AID 743258
# PLCb3 confirm = human PLC-beta3 inhibition, confirmation; purified PLC-beta3, fluorogenic substrate fluorescence; inhibition, % at 12.3 µM; actives 1% (n = 3,300); shares compounds with PLC-gamma1 inh; in the data active = inhibition above about 11%
# IN multimer up = activates HIV-1 integrase multimerization in LEDGF counter-screen | shares compounds with LEDGF integ inh | TR-FRET HIV-1 integrase multimerization, biochemical | activation, % at 7.7 µM | actives 17% (n = 2,000) | AID 1053131; in the data active = activation above about 8.9%
# TRFRET interf = counter-screen for LEDGF/p75 integration inhibitors: TR-FRET optical interference; shares compounds with LEDGF integ inh; TR-FRET optical interference counterscreen, HIV-1 IN multimerization; inhibition, % at 7.7 µM; 2,000 tested, under 10 active; AID 1053135;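 active = inhibition above the mean over all tested compounds plus 3 SD, which no compound reached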;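 also: 0% = integrase with antibodies and DMSO and 100% = antibodies without integrase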
# LEDGF integ conf = LEDGF/p75-dependent HIV-1 integration inhibition, confirmation; shares compounds with LEDGF integ inh; TR-FRET LEDGF/p75-dependent HIV-1 integration, biochemical; inhibition, % at 3.7 µM; actives 36% (n = 2,000); AID 1053136; in the data active = inhibition above about 14%
# * hit, by the source's call; i = inactive; . = not tested or not shown. Rule as the data show it, unless noted: active = inhibition above about 9.5%; inactive = the rest.
SMILES,PLC-beta3 inh,MBD2 DNA inh,UHRF1 MBD2 ctr,LEDGF integ inh,PLC-gamma1 inh,UHRF1 DNA bind,MBD2 confirm,IN multimer up,TRFRET interf,LEDGF integ conf,others
O=C(COC(=O)c1cccc(S(=O)(=O)N2CCCCCC2)c1)Nc1ccccc1C(F)(F)F,1.6,-0.6,-1.1,1.6,-0.2,.,.,.,.,.,
COC(=O)/C(C(C)=O)=C(\C=C\N(C)C)N(C)C,3.5,-1.3,-2.2,0.1,-0.8,.,.,.,.,.,
Cc1cc(NS(=O)(=O)c2ccc(NC(=S)NC(=O)c3cccnc3)cc2)no1,3.1,27.1*,64.7*,25.9*,3.0,4.2,1.9,1.6,-8.0,-0.6,
O=S(=O)(Nc1nc(-c2ccco2)c(-c2ccco2)s1)c1ccc(F)cc1F,-50.5,23.4*,59.0*,35.3*,-23.7,11.0,3.7,1.0,-5.1,9.8,
Cc1cc(/C=C2\SC(=O)NC2=O)c(C)n1-c1ccc(N(C)C)cc1,-7.0,16.5*,38.9*,42.2*,3.8,8.0,3.2,1.7,-6.1,-0.8,
O=C(O)c1ccc(-n2cccc2/C=C2/NC(=O)N(c3cccc(Cl)c3)C2=O)cc1,-19.1,38.8*,81.0*,33.0*,0.9,78.2*,49.1*,12.5*,-63.0,31.3*,
CC(C(=O)O)N1C(=O)/C(=C/C=C/c2ccco2)SC1=S (configuration not stated),-3.1,101.5*,101.0*,93.2*,36.8*,103.2*,110.2*,47.6*,-169.2,88.2*,PLCgamma1 ctr=20.1*;PLCb3 confirm=-14.3
C=C1c2cccc(O)c2C(O)=C2C(=O)[C@]3(O)C(O)=C(C(N)=O)C(=O)[C@@H](N(C)C)[C@@H]3[C@@H](O)[C@H]12,-33.0,91.0*,97.7*,85.0*,15.3*,21.0*,9.1,50.4*,-179.5,62.6*,PLCgamma1 ctr=-159.7;PLCb3 confirm=-188.1
O=c1[nH]nc(-c2ccccc2)cc1-c1ccccc1,-10.2,3.7,0.1,-0.1,-2.6,.,.,.,.,.,
Cc1ccccc1CS(=O)(=O)Cc1ccc(C(=O)Nc2c(C)cccc2C)o1,-0.1,-2.8,-1.4,-1.3,-1.3,.,.,.,.,.,
Cc1cc(=O)n(C2CCS(=O)(=O)C2)[nH]1 (configuration not stated),-1.6,13.8*,17.2,22.1*,7.6,-1.9,1.6,-2.4,8.7,-0.3,
CC(C)(C)C1CCC(OCC(O)CN2CCN(Cc3ccccc3)CC2)CC1 (configuration not stated),-3.7,-3.4,0.8,2.8,0.8,.,.,.,.,.,
COc1ccc(C2(C(=O)Nc3ccc(OC)cc3OC)CCCC2)cc1,4.3,-2.3,2.9,0.5,1.9,.,.,.,.,.,
NC(=O)c1sc2nc3c(c(-c4ccco4)c2c1N)CCC3,-42.2,14.9*,47.3*,43.0*,-32.8,-4.8,-4.7,1.8,-9.0,7.5,
CCCC(=O)OC12CCCN(C1)/C(=C/c1cccc(OC)c1)C2 (configuration not stated),-3.3,-4.0,3.0,1.2,-0.1,.,.,.,.,.,
CS(=O)(=O)N[C@@H]1C[C@@H]2O[C@H](CO)CC[C@@H]2O[C@@H]1CCc1ccc(/C=C/c2ccccc2)cc1,-2.3,1.1,2.9,1.0,0.3,.,.,.,.,.,
O=C(NC1CCCCN(Cc2cccc(Cl)c2)C1=O)c1ccc(Cl)cc1Cl (configuration not stated),-0.9,2.7,4.6,-1.1,5.2,.,.,.,.,.,
C[C@H]1CCCC(=O)N[C@@H](c2ccccc2)[C@@H](C)CCCC(=O)N[C@H]1c1ccccc1,2.4,3.0,-0.3,-3.0,0.2,.,.,.,.,.,
O=C(O)c1ccc(-n2cccc2/C=C2/SC(=O)N(CC(=O)N3CCCC3)C2=O)cc1,-4.8,43.8*,76.0*,36.2*,1.1,85.4*,49.0*,15.9*,-80.3,35.9*,
COc1cc(/C=C2\CCc3c2nc2ccccc2c3C(=O)O)cc(OC)c1OC,i,25.7*,48.5*,25.9*,i,33.9*,14.5*,7.4,-37.4,33.9*,
COc1ccc(NC(=O)C2CCN(C(=O)c3ccco3)CC2)c(OC)c1,-7.9,1.8,-0.4,-3.0,1.6,.,.,.,.,.,
Cc1nc(S/C(=C\c2ccc(-c3ccc(C(=O)O)c(Cl)c3)o2)C(=O)O)n[nH]1,-58.6,27.1*,88.3*,60.3*,-19.0,53.1*,10.4,18.2*,-91.7,32.3*,
Cc1ccc2nc(-c3ccc(NC(=O)CSc4nnc(-c5cc(C)[nH]n5)n4N)cc3)sc2c1,-70.9,2.3,1.7,-3.8,-59.9,.,.,.,.,.,
O=C(CCCN1C(=O)/C(=C/c2ccco2)SC1=S)Nc1ccccc1C(=O)O,-29.0,26.7*,81.7*,38.5*,-0.4,51.7*,15.8*,9.7*,-35.7,26.5*,
C/C(CC(=O)Nc1ccc(Br)cc1)=N\NC(=O)Cc1csc(N)n1,-8.0,-0.5,-6.3,1.9,-1.2,.,.,.,.,.,
COc1ccc(CCC(=O)NCc2ccccc2OC)cc1,-4.0,0.1,1.7,-4.2,1.0,.,.,.,.,.,
CCOC(=O)C1CCCN(C(=O)c2cc(-c3ccco3)nc3ccccc23)C1 (configuration not stated),-322.6,20.2*,37.6*,25.2*,-263.3,38.8*,24.5*,8.8,-44.1,47.6*,
O=C(O)c1ccc(-n2cccc2/C=C2/NC(=O)N(c3ccccc3)C2=O)cc1,-13.3,36.7*,77.4*,21.9*,2.8,72.0*,44.2*,14.2*,-71.7,31.3*,
O=C1/C(=C/C=C/c2ccco2)SC(=S)N1NS(=O)(=O)c1ccccc1,-53.0,68.7*,96.7*,70.5*,-9.1,88.1*,51.5*,20.3*,-72.6,76.2*,
O=C(CCN1C(=O)/C(=C/c2ccco2)SC1=S)Nc1ccc(O)cc1C(=O)O,-49.2,68.4*,94.6*,78.1*,7.2,37.9*,8.2,19.3*,-97.6,46.0*,
